Measured potencies and affinities stand elsewhere. Unmarked numbers belong to inactive results.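 How the source made its calls: active means cytotoxic compounds whose fitted half-maximal concentration is at most twice the top valid tested dose; inconclusive means flat curve showing 30 to 70% signal loss, or poor fit; inactive means the rest.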
Assay: viability loss in A549 lung cells – cell-based, 24 h, CellTiter-Glo luminescence, cherry-picks, cytotoxicity control, dose response (AID 1053115)
Conditions: CellTiter-Glo ATP luminescence; series mostly up to 30 µM; activity change, negative = cytotoxicity: at the top concentration

Row | SMILES | activity change, negative = cytotoxicity
1 | C[C@@H]1CN([C@H](C)CO)S(=O)(=O)c2ccc(C#C[C@@H](C)O)cc2O[C@@H]1CN(C)Cc1ccc(-c2ccccc2)cc1 | -21.6%
2 | C[C@H](O)C#Cc1ccc2c(c1)O[C@@H](CN(C)Cc1ccccc1)[C@@H](C)CN([C@@H](C)CO)S2(=O)=O | 3.63%
3 | C[C@H](O)C#Cc1ccc2c(c1)O[C@H](CN(C)Cc1ccccc1)[C@@H](C)CN([C@@H](C)CO)S2(=O)=O | -6.89%
4 | C[C@@H]1CN([C@@H](C)CO)S(=O)(=O)c2ccc(C#C[C@@H](C)O)cc2O[C@H]1CN(C)Cc1ccccc1 | -0.87%
5 | CN(C)C(=O)c1ccc(-c2cccc(-c3nc(C(=O)NC4CCCC4)cc4c3[C@H](CCO)N([S@@](=O)C(C)(C)C)C4)c2)cc1 | -3.79%
6 | C[C@@H]1CN([C@@H](C)CO)C(=O)Cc2cc(NC(=O)C3CCCCC3)ccc2O[C@H]1CN(C)C(=O)Nc1ccccc1 | 10.5%
7 | C[C@@H]1CN([C@H](C)CO)S(=O)(=O)c2ccc(C#C[C@@H](C)O)cc2O[C@@H]1CN(C)Cc1ccccc1 | -5.16%
8 | C[C@@H]1CN([C@H](C)CO)C(=O)c2cccc(NC(=O)Nc3ccc(F)cc3)c2O[C@@H]1CN(C)S(=O)(=O)c1ccc(Cl)cc1 | 11.2%
9 | CN1c2ccc(C#Cc3cccnc3)cc2[C@@H]2[C@@H](CCN2C(=O)C2CCCCC2)[C@H]1CO | -3.85%
10 | COc1ccccc1CN1CC[C@H]2[C@H](CO)Nc3ccc(-c4ccc(C(=O)N(C)C)cc4)cc3[C@H]21 | -9.71%
11 | CN(C)C(=O)c1ccc(-c2cccc(-c3nc(C(=O)NC4CCCCC4)cc4c3[C@@H](CCO)N([S@](=O)C(C)(C)C)C4)c2)cc1 | 15.4%
12 | C[C@H](CO)N1C[C@H](C)[C@@H](CN(C)Cc2ccccc2)Oc2cc(C#C[C@@H](C)O)ccc2S1(=O)=O | -11.4%
13 | C[C@@H]1CN([C@H](C)CO)S(=O)(=O)c2ccc(C#C[C@@H](C)O)cc2O[C@H]1CN(C)Cc1ccccc1 | -5.37%
14 | N#Cc1ccc(-c2ccc3c(c2)[C@@H]2[C@@H](CCN2C(=O)C2CCCCC2)[C@@H](CO)N3)cc1 | -14.1%
15 | CN1c2ccc(C#Cc3cccnc3)cc2[C@H]2[C@H](CCN2C(=O)C2CCC2)[C@@H]1CO | 8.82%
16 | C[C@H]1CCCCO[C@H](CN(C)S(=O)(=O)c2ccc(Cl)cc2)[C@@H](C)CN([C@@H](C)CO)C(=O)c2cc(NC(=O)Nc3ccc(F)cc3)ccc2O1 | -3.3%
17 | C[C@@H](O)C#Cc1ccc2c(c1)O[C@H](CN(C)Cc1ccccc1)[C@@H](C)CN([C@@H](C)CO)S2(=O)=O | 18.7%
18 | CN1c2ccc(C#Cc3cccnc3)cc2[C@H]2[C@H](CCN2C(=O)C2CCCCC2)[C@H]1CO | -14.6%
19 | COc1ccccc1CN1CC[C@@H]2[C@H]1c1cc(-c3ccc(C(=O)N(C)C)cc3)ccc1N[C@@H]2CO | 0.92%
20 | C[C@H](CO)N1C[C@H](C)[C@@H](CN(C)S(=O)(=O)c2ccc(Cl)cc2)Oc2c(NS(=O)(=O)c3cn(C)cn3)cccc2C1=O | -6.4%
21 | CCCNC(=O)c1cc2c(c(-c3cccc(-c4cccc(F)c4)c3)n1)[C@H](CCO)N([S@@](=O)C(C)(C)C)C2 | 13.3%
22 | C[C@H](O)C#Cc1ccc2c(c1)O[C@H](CN(C)Cc1ccc(-c3ccccc3)cc1)[C@H](C)CN([C@@H](C)CO)S2(=O)=O | 9.92%

From PubChem BioAssay AID1053115 (Broad Institute, 2014)
